{
  "source": "PubChem BioAssay (NCI)",
  "note": "This is part of a sample that, as a whole, favours compounds with a hit. Of some 79,000 tested, about 15% had one in any assay. Values without a mark were called inactive. Active and inactive are the calls of the source. Rule as the data show it: active = growth inhibition above about 70%; inactive = the rest.",
  "data": [
    {"assay": "NCI Yeast Anticancer Drug Screen. Data for the bub3 strain (AID 167)", "conditions": "S. cerevisiae bub3 mutant strain, at 50.0 µM (retest, dose inferred, filed as 5.0), stronger effect = higher value", "how_it_was_run": "(§1)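 Compounds were applied to a genetically altered yeast strain carrying a cell-cycle control defect. Growth inhibition was scored against vehicle-treated controls.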", "values": [
      {"smiles": "C=C(CCC(C)C1CCC2(C)C3=C(CC(O)C12C)C1(C)CCC(O)C(C)(C)C1CC3)C(C)C(=O)O", "note": "(stereo not given)", "growth inhibition": "94% (active)"},
      {"smiles": "CC(=O)O[C@H]1CC[C@]2(C)C3=CC[C@]4(C)[C@@H](C(C)=O)CC[C@H]4[C@@]34C=C[C@]2(C1)C1C(=O)OC(=O)C14", "note": "(stereo not given in full)", "growth inhibition": "4%"},
      {"smiles": "CCC1(c2ccc(N3C(=O)c4ccccc4C3=O)cc2)CCC(=O)NC1=O", "note": "(stereo not given)", "growth inhibition": "-19%"},
      {"smiles": "O=C(NNS(=O)(=O)c1ccccc1)Nc1ccccc1", "growth inhibition": "1%"},
      {"smiles": "CCN(CC)CCNc1c(C)ccc2cccnc12", "growth inhibition": "2%"},
      {"smiles": "CCOC(=O)CCC(NC(=O)c1ccc(NC(OC)c2nc3cc(C(F)(F)F)ccc3nc2-c2ccccc2)cc1)C(=O)OCC", "note": "(stereo not given)", "growth inhibition": "84% (active)"},
      {"smiles": "CCCC(O)C[N+](=O)[O-]", "note": "(stereo not given)", "growth inhibition": "4%"},
      {"smiles": "O=C(Nc1cccc(Br)c1)Oc1cccc2cccnc12", "growth inhibition": "73% (active)"},
      {"smiles": "C=C1CC(C)(COc2ccc3c(C)c(C)c(=O)oc3c2C)OC1=O", "note": "(stereo not given)", "growth inhibition": "86% (active)"},
      {"smiles": "Cc1cc(Br)c(N2C3=C(CC4=C2CCCC4=O)C(=O)CCC3)c(Br)c1", "growth inhibition": "95% (active)"},
      {"smiles": "CCN(CC)CC(O)CNc1ccc(C)c2sc3ccccc3c(=O)c12", "note": "(stereo not given)", "growth inhibition": "99% (active)"},
      {"smiles": "COC1/C=C/OC2(C)Oc3c(C)c(O)c4c(c3C2=O)C(=O)C=C(NC(=O)/C(C)=C\\C=C\\C(C)C(OC=O)C(C)C(O)C(C)C(OC(C)=O)C1C)C4=O", "note": "(stereo not given)", "growth inhibition": "5%"},
      {"smiles": "OC(c1cc2ccccc2o1)c1cc2ccccc2s1", "note": "(stereo not given)", "growth inhibition": "93% (active)"},
      {"smiles": "Nc1nnc(-c2cc([N+](=O)[O-])cc([N+](=O)[O-])c2)o1", "growth inhibition": "7%"},
      {"smiles": "CC1SC(=S)N(c2ccc(Cl)cc2)C1=O", "note": "(stereo not given)", "growth inhibition": "28%"},
      {"smiles": "CCCCCCCCCC(=O)NN=C(C)C", "growth inhibition": "41%"},
      {"smiles": "O=C(/C=C/c1ccccc1)C1(c2ccccc2)CC1", "growth inhibition": "39%"},
      {"smiles": "Nc1n[n+](-c2ccccc2)no1", "growth inhibition": "59%"},
      {"smiles": "N#CC(C#N)=C(c1ccccc1)c1ccccc1", "growth inhibition": "100% (active)"},
      {"smiles": "CS(=O)(=O)OCCCN(CCCOS(C)(=O)=O)c1ccc(C=Nc2ccc(-c3csc(COc4ccc(Br)cc4Br)n3)cc2)cc1", "growth inhibition": "90% (active)"},
      {"smiles": "CSc1ncnc2ncn(C3OC(CO)C(O)C3O)c12", "note": "(stereo not given)", "growth inhibition": "-14%"},
      {"smiles": "CNC(=O)c1ccc(OC)cc1C1(O)c2ccccc2CCc2ccccc21", "growth inhibition": "87% (active)"},
      {"smiles": "O=[N+]([O-])c1ccc(Oc2c(Cl)cccc2Cl)cc1", "growth inhibition": "19%"},
      {"smiles": "CN(C)C(=O)c1ccc(SC(=S)NCc2ccccc2)cc1", "growth inhibition": "99% (active)"},
      {"smiles": "CC(C)c1ccc(C(=O)OC2CCCCC2)cc1", "growth inhibition": "100% (active)"},
      {"smiles": "O=C(Nc1ccc(C(=O)c2ccccc2)cc1)Nc1ccc(Cl)c(Cl)c1", "growth inhibition": "98% (active)"},
      {"smiles": "O=C1c2ccccc2C(=O)c2sc(Nc3ccc(Cl)cc3)nc21", "growth inhibition": "99% (active)"},
      {"smiles": "O=C1NC(=O)N(c2ccc([N+](=O)[O-])cc2)C1=O", "growth inhibition": "5%"},
      {"smiles": "CCN(CC)CCNc1nc(N)c2nc(-c3ccccc3)c(-c3ccccc3)nc2n1", "growth inhibition": "36%"},
      {"smiles": "CCCCCCCCOc1ccc(/C=C/C(C)=N/NC(N)=NC)cc1OC", "growth inhibition": "99% (active)"},
      {"smiles": "CC1=NN(C(=O)c2ccc(Cl)cc2)C(=O)C1N=Nc1ccc(S(=O)(=O)Nc2ncccn2)cc1", "note": "(stereo not given)", "growth inhibition": "-8%"},
      {"smiles": "CCOC(=O)C(Br)C(Br)c1cccc([N+](=O)[O-])c1", "note": "(stereo not given)", "growth inhibition": "99% (active)"},
      {"smiles": "Cc1ccccc1N1CCN(c2c3c(nc4ccccc24)CCCCC3)CC1", "growth inhibition": "95% (active)"},
      {"smiles": "O=S(=O)(O)SCCNCCCCCC1CCCCC1", "growth inhibition": "95% (active)"},
      {"smiles": "CC([N+](=O)[O-])C1(O)C(=O)c2cccc3cccc1c23", "note": "(stereo not given)", "growth inhibition": "91% (active)"},
      {"smiles": "CCS(CC)(CC)CC1CCCC2=CCC(P(=O)(c3ccccc3)c3ccccc3)CC21", "note": "(stereo not given)", "growth inhibition": "-8%"},
      {"smiles": "O=C(O)C(CS)Nc1c2ccccc2nc2ccccc12", "note": "(stereo not given)", "growth inhibition": "71% (active)"},
      {"smiles": "CCCCCCCCCCCC1C(C#N)C(=O)NC(=O)C1C#N", "note": "(stereo not given)", "growth inhibition": "86% (active)"},
      {"smiles": "O=C(O)CCSSCCCCCS(=O)O", "growth inhibition": "9%"},
      {"smiles": "CC(C)CNc1cc(Cl)nc(N)n1", "growth inhibition": "-2%"}
    ]},
    {"assay": "NCI Yeast Anticancer Drug Screen. Data for the bub3 strain (AID 167)", "conditions": "S. cerevisiae bub3 mutant strain, at 50.0 µM, stronger effect = higher value", "how_it_was_run": "as §1", "values": [
      {"smiles": "C=C(CCC(C)C1CCC2(C)C3=C(CC(O)C12C)C1(C)CCC(O)C(C)(C)C1CC3)C(C)C(=O)O", "note": "(stereo not given)", "growth inhibition": "80.9% (active)"},
      {"smiles": "CC(=O)O[C@H]1CC[C@]2(C)C3=CC[C@]4(C)[C@@H](C(C)=O)CC[C@H]4[C@@]34C=C[C@]2(C1)C1C(=O)OC(=O)C14", "note": "(stereo not given in full)", "growth inhibition": "56.9%"},
      {"smiles": "CCC1(c2ccc(N3C(=O)c4ccccc4C3=O)cc2)CCC(=O)NC1=O", "note": "(stereo not given)", "growth inhibition": "-8.6%"},
      {"smiles": "O=C(NNS(=O)(=O)c1ccccc1)Nc1ccccc1", "growth inhibition": "7.2%"},
      {"smiles": "CCN(CC)CCNc1c(C)ccc2cccnc12", "growth inhibition": "53.8%"},
      {"smiles": "CCOC(=O)CCC(NC(=O)c1ccc(NC(OC)c2nc3cc(C(F)(F)F)ccc3nc2-c2ccccc2)cc1)C(=O)OCC", "note": "(stereo not given)", "growth inhibition": "91.8% (active)"},
      {"smiles": "CCCC(O)C[N+](=O)[O-]", "note": "(stereo not given)", "growth inhibition": "13.5%"},
      {"smiles": "O=C(Nc1cccc(Br)c1)Oc1cccc2cccnc12", "growth inhibition": "87.8% (active)"},
      {"smiles": "C=C1CC(C)(COc2ccc3c(C)c(C)c(=O)oc3c2C)OC1=O", "note": "(stereo not given)", "growth inhibition": "-10.8%"},
      {"smiles": "Cc1cc(Br)c(N2C3=C(CC4=C2CCCC4=O)C(=O)CCC3)c(Br)c1", "growth inhibition": "98.2% (active)"},
      {"smiles": "CCN(CC)CC(O)CNc1ccc(C)c2sc3ccccc3c(=O)c12", "note": "(stereo not given)", "growth inhibition": "99.5% (active)"},
      {"smiles": "COC1/C=C/OC2(C)Oc3c(C)c(O)c4c(c3C2=O)C(=O)C=C(NC(=O)/C(C)=C\\C=C\\C(C)C(OC=O)C(C)C(O)C(C)C(OC(C)=O)C1C)C4=O", "note": "(stereo not given)", "growth inhibition": "49.6%"},
      {"smiles": "OC(c1cc2ccccc2o1)c1cc2ccccc2s1", "note": "(stereo not given)", "growth inhibition": "78.7% (active)"},
      {"smiles": "Nc1nnc(-c2cc([N+](=O)[O-])cc([N+](=O)[O-])c2)o1", "growth inhibition": "-19.2%"},
      {"smiles": "CC1SC(=S)N(c2ccc(Cl)cc2)C1=O", "note": "(stereo not given)", "growth inhibition": "85.5% (active)"},
      {"smiles": "CCCCCCCCCC(=O)NN=C(C)C", "growth inhibition": "88% (active)"},
      {"smiles": "O=C(/C=C/c1ccccc1)C1(c2ccccc2)CC1", "growth inhibition": "44.5%"},
      {"smiles": "Nc1n[n+](-c2ccccc2)no1", "growth inhibition": "45.2%"},
      {"smiles": "N#CC(C#N)=C(c1ccccc1)c1ccccc1", "growth inhibition": "99.3% (active)"},
      {"smiles": "CS(=O)(=O)OCCCN(CCCOS(C)(=O)=O)c1ccc(C=Nc2ccc(-c3csc(COc4ccc(Br)cc4Br)n3)cc2)cc1", "growth inhibition": "89.2% (active)"},
      {"smiles": "CSc1ncnc2ncn(C3OC(CO)C(O)C3O)c12", "note": "(stereo not given)", "growth inhibition": "-0.75%"},
      {"smiles": "CNC(=O)c1ccc(OC)cc1C1(O)c2ccccc2CCc2ccccc21", "growth inhibition": "58.8%"},
      {"smiles": "O=[N+]([O-])c1ccc(Oc2c(Cl)cccc2Cl)cc1", "growth inhibition": "75.5% (active)"},
      {"smiles": "CN(C)C(=O)c1ccc(SC(=S)NCc2ccccc2)cc1", "growth inhibition": "81% (active)"},
      {"smiles": "CC(C)c1ccc(C(=O)OC2CCCCC2)cc1", "growth inhibition": "88.7% (active)"},
      {"smiles": "O=C(Nc1ccc(C(=O)c2ccccc2)cc1)Nc1ccc(Cl)c(Cl)c1", "growth inhibition": "96.1% (active)"},
      {"smiles": "O=C1c2ccccc2C(=O)c2sc(Nc3ccc(Cl)cc3)nc21", "growth inhibition": "91.6% (active)"},
      {"smiles": "O=C1NC(=O)N(c2ccc([N+](=O)[O-])cc2)C1=O", "growth inhibition": "-4.4%"},
      {"smiles": "CCN(CC)CCNc1nc(N)c2nc(-c3ccccc3)c(-c3ccccc3)nc2n1", "growth inhibition": "61.7%"},
      {"smiles": "CCCCCCCCOc1ccc(/C=C/C(C)=N/NC(N)=NC)cc1OC", "growth inhibition": "99% (active)"},
      {"smiles": "CC1=NN(C(=O)c2ccc(Cl)cc2)C(=O)C1N=Nc1ccc(S(=O)(=O)Nc2ncccn2)cc1", "note": "(stereo not given)", "growth inhibition": "-6.7%"},
      {"smiles": "CCOC(=O)C(Br)C(Br)c1cccc([N+](=O)[O-])c1", "note": "(stereo not given)", "growth inhibition": "99.5% (active)"},
      {"smiles": "Cc1ccccc1N1CCN(c2c3c(nc4ccccc24)CCCCC3)CC1", "growth inhibition": "97.5% (active)"},
      {"smiles": "O=S(=O)(O)SCCNCCCCCC1CCCCC1", "growth inhibition": "52.2%"},
      {"smiles": "CC([N+](=O)[O-])C1(O)C(=O)c2cccc3cccc1c23", "note": "(stereo not given)", "growth inhibition": "68.8%"},
      {"smiles": "CCS(CC)(CC)CC1CCCC2=CCC(P(=O)(c3ccccc3)c3ccccc3)CC21", "note": "(stereo not given)", "growth inhibition": "67.8%"},
      {"smiles": "O=C(O)C(CS)Nc1c2ccccc2nc2ccccc12", "note": "(stereo not given)", "growth inhibition": "37.5%"},
      {"smiles": "CCCCCCCCCCCC1C(C#N)C(=O)NC(=O)C1C#N", "note": "(stereo not given)", "growth inhibition": "-27.9%"},
      {"smiles": "O=C(O)CCSSCCCCCS(=O)O", "growth inhibition": "13%"},
      {"smiles": "CC(C)CNc1cc(Cl)nc(N)n1", "growth inhibition": "59%"}
    ]}
  ]
}
